Measured values reported in the supplement of paper PMC6992640.
± gives the standard deviation of the averaged measurements.

What was measured:
Assay in all cases: cell viability (% of vehicle); higher = less cytotoxic
Settings in all cases: 10 µM; 72 h
HCI01 = test system: HCI01 (cells of a triple-negative basal-like breast cancer xenograft)
HCI03 = test system: HCI03 (cells of an ER-positive luminal breast cancer xenograft)
HCI09 = test system: HCI09 (cells of a triple-negative luminal androgen receptor type breast cancer xenograft)
HCI11 = test system: HCI11 (cells of an ER-positive luminal breast cancer xenograft)
HCI13 = test system: HCI13 (cells of an ER-positive luminal breast cancer xenograft)
HCI16 = test system: HCI16 (cells of a triple-negative basal-like breast cancer xenograft)
UCD52 = test system: UCD52 (cells of a triple-negative basal-like breast cancer xenograft)
WHIM2 = test system: WHIM2 (cells of a triple-negative basal-like breast cancer xenograft)
WHIM30 = test system: WHIM30 (cells of a triple-negative basal-like breast cancer xenograft)
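Note: PDX cells carrying CMV promoter-driven luciferase, viability read as total photon flux per second by IVIS imaging following D-luciferin, vehicle control 0.1% DMSO.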

Compound	cell viability (HCI01)	cell viability (HCI03)	cell viability (HCI09)	cell viability (HCI11)	cell viability (HCI13)	cell viability (HCI16)	cell viability (UCD52)	cell viability (WHIM2)	cell viability (WHIM30)
O=c1cc(O)c(Cl)c[nH]1 [Gimeracil]	96.4 ± 1.7	131	94 ± 19	112	123 ± 14	91	87.8 ± 3.9	102 ± 15	101 ± 17
O=C([O-])CCCc1ccccc1.[Na+] [Sodium Phenylbutyrate]	122 ± 6.5	135	101 ± 19	117	124 ± 8.9	127	103 ± 16	103.7 ± 0.73	162 ± 27
CC12CC3CC(C)(C1)CC(N)(C3)C2.Cl [Memantine hydrochloride]	88.8 ± 14	146	104 ± 13	99.3	116 ± 3.6	98.2	92.37 ± 0.13	88.1 ± 15	156 ± 21
O=C1Nc2ccc(Cl)cc2C(C#CC2CC2)(C(F)(F)F)O1 (configuration not stated) [Efavirenz]	114 ± 16	85.9	68.9 ± 7.4	99.8	82.9 ± 7.3	108	69.5 ± 1.9	69.6 ± 46	82.3 ± 17
CCN(CC)CCOCCOC(=O)C(CC)(CC)c1ccccc1.O=C(O)CC(O)(CC(=O)O)C(=O)O [Oxeladin Citrate]	111.1 ± 1.1	92.7	143 ± 73	99.4	98.7 ± 22	122	84.9 ± 4.5	82.4 ± 24	119 ± 21
CC12CCC3c4ccc(OC(=O)c5ccccc5)cc4CCC3C1CCC2O (configuration not stated) [Estradiol Benzoate]	123.5 ± 0.41	131	79.7 ± 1.4	84.7	191 ± 13	126	83.6 ± 14	132 ± 29	138 ± 13
CNS(=O)(=O)Cc1ccc2[nH]cc(CCN(C)C)c2c1.O=C(O)CCC(=O)O [Sumatriptan Succinate]	89.3 ± 18	110	89.6 ± 31	82.8	81.4 ± 5.5	120	101 ± 13	106 ± 18	106 ± 4.2
CC(=O)SC1CC2=CC(=O)CCC2(C)C2CCC3(C)C(CCC34CCC(=O)O4)C12 (configuration not stated) [Spironolactone]	109 ± 2.6	114	73.8 ± 9.1	110	75.9 ± 6.1	64.2	79.7 ± 14	88.8 ± 8.7	113 ± 10
CC(C(=O)O)c1cccc(Oc2ccccc2)c1 (configuration not stated) [Fenoprofen calcium hydrate]	98.6 ± 19	104	94.2 ± 14	89	101 ± 6.6	120	85 ± 3.6	105 ± 1.2	139 ± 25
O=c1sn(-c2cccc3ccccc23)c(=O)n1Cc1ccccc1 [Tideglusib]	119 ± 20	114	98.2 ± 11	96.3	95.7 ± 14	94.7	78.4 ± 1.8	86.22 ± 0.6	131 ± 9.7
Cl.NCCS [Cysteamine HCl]	112 ± 4.3	112	93.4 ± 4.4	95.8	79.5 ± 5.4	108	92.8 ± 18	102.7 ± 1	102 ± 7
CCCNC(C)C(=O)Nc1ccccc1C.Cl (configuration not stated) [Prilocaine hydrochloride]	147 ± 18	117	112.29 ± 0.067	113	83.1 ± 5.5	122	102 ± 16	102 ± 6.2	135 ± 5
Clc1ccc(C(c2ccccc2Cl)C(Cl)Cl)cc1 (configuration not stated) [Mitotane (Lsodren)]	127 ± 3.6	112	148 ± 59	107	91.2 ± 3.4	121	97.871 ± 0.035	96.3 ± 24	142 ± 11
CCCCC1C(=O)N(c2ccccc2)N(c2ccccc2)C1=O [Phenylbutazone]	89.4 ± 24	129	86.7 ± 11	97.2	127.3 ± 0.28	120	88.9 ± 1.4	89 ± 23	119 ± 3.8
CC(C)NCC(O)c1ccc(NS(C)(=O)=O)cc1.Cl (configuration not stated) [Sotalol hydrochloride]	102 ± 11	150	109 ± 2.9	111	126 ± 18	144	116 ± 4.6	110 ± 5.1	118 ± 2.6
COc1ccc2c(c1OC)C(=O)OC2C1c2c(cc3c(c2OC)OCO3)CCN1C.Cl (configuration not stated) [Noscapine HCl]	127 ± 6.7	114	127 ± 49	117	101 ± 6.3	117	93.7 ± 5	111 ± 18	139.5 ± 0.58
S=C(NCc1ccc2c(c1)OCO2)N1CCN(c2ncnc3c2oc2ccccc23)CC1 [Amuvatinib (MP-470, HPK 56)]	107 ± 48	120	40 ± 18	81.7	82 ± 9.2	84.3	73 ± 1.1	149 ± 3.3	75.2 ± 9.7
CN(C)CCCN1c2ccccc2Sc2ccc(Cl)cc21.Cl [Chlorpromazine HCl]	137 ± 40	98.9	68.1 ± 7.8	76.5	84.7 ± 3.1	122	51.4 ± 5.5	47.8 ± 7.8	104 ± 2.1
CCn1cc(C(=O)O)c(=O)c2cc(F)c(N3CCNCC3)nc21 [Enoxacin (Penetrex)]	101 ± 5.7	144	102 ± 13	109	104 ± 12	91	79.6 ± 0.81	85.5 ± 12	98.8 ± 2.7

Compound	cell viability (HCI01)	cell viability (HCI03)	cell viability (HCI09)	cell viability (HCI11)	cell viability (HCI13)	cell viability (HCI16)	cell viability (UCD52)	cell viability (WHIM2)	cell viability (WHIM30)
CC(C)(Oc1ccc(C2CC2(Cl)Cl)cc1)C(=O)O (configuration not stated) [Ciprofibrate]	96 ± 14	126	94.3 ± 11	79.4	110 ± 12	114	96.2 ± 2.9	120 ± 3.9	127 ± 15
OC[C@@H](O)[C@@H](O)[C@H](O)[C@H](O)CO [D-Mannitol]	74.7 ± 26	95.7	93.1 ± 16	83.2	88.7 ± 6.7	114	74 ± 2.5	97.5 ± 16	115 ± 6.2
Cl.O=C1CN2Cc3c(ccc(Cl)c3Cl)NC2=N1 [Anagrelide HCl]	121 ± 3.8	140	103 ± 9.3	120	128 ± 11	103	84.4 ± 4.6	116 ± 3.4	98.1 ± 2.5
CC(C)(C)c1cc(C(C)(C)C)c(NC(=O)c2c[nH]c3ccccc3c2=O)cc1O [Ivacaftor (VX-770)]	41.4 ± 24	83.8	18.7 ± 3.1	139	29.5 ± 4.1	121	97.2 ± 20	34.4 ± 0.58	200 ± 19
Nc1cccc2c1CN(C1CCC(=O)NC1=O)C2=O (configuration not stated) [Lenalidomide (CC-5013)]	111 ± 4.1	107	85.5 ± 10	102	80.5 ± 0.91	101	80.5 ± 12	78.6 ± 3.5	134 ± 6.6
CC(=O)O[C@H]1Cc2ccccc2N(C(N)=O)c2ccccc21 [Eslicarbazepine acetate]	102 ± 12	116	111 ± 6.7	85.7	102 ± 11	106	95.5 ± 1.3	102 ± 27	94.1 ± 16
Nc1ccc(O)c(C(=O)O)c1 [Mesalamine]	110 ± 2.2	125	116 ± 8.1	103	130 ± 15	125	105 ± 2.3	92 ± 2.1	155 ± 27
CCCOc1ccc(C(=O)OCCN(CC)CC)cc1N.Cl [Proparacaine HCl]	99.6 ± 12	165	91 ± 17	91.9	111 ± 5.8	109	102 ± 11	97.1 ± 7.6	114 ± 13
Cc1ccc(-c2cc(C(F)(F)F)nn2-c2ccc(S(N)(=O)=O)cc2)cc1 [Celecoxib]	139 ± 24	110	94.7 ± 7.4	94.4	94 ± 2.9	112	70.1 ± 3.8	93.3 ± 12	100.5 ± 1
Cc1nnc(SCC2=C(C(=O)[O-])N3C(=O)[C@@H](NC(=O)Cn4cnnn4)[C@H]3SC2)s1.[Na+] [Cefazolin (sodium salt)]	115 ± 6.6	131	97.4 ± 9.4	85.9	125 ± 18	126	119 ± 12	104 ± 6	129 ± 8.7
CCC(C)C(=O)OC1CC(C)C=C2C=CC(C)C(CCC3CC(O)CC(=O)O3)C21 (configuration not stated) [Lovastatin]	119 ± 27	115	88.2 ± 12	181	131 ± 14	142	50.7 ± 5.3	71.5 ± 6.6	93.17 ± 0.92
O=C(C=Cc1ccc(O)c(O)c1)OC1CC(O)(C(=O)O)CC(O)C1O (configuration not stated) [Chlorogenic acid]	104 ± 3.3	153	119 ± 45	95.8	107 ± 6.4	116	113 ± 2.8	101 ± 14	77 ± 12
CN(C)CCOC(C)(c1ccccc1)c1ccccn1.O=C(O)CCC(=O)O (configuration not stated) [Doxylamine Succinate]	122 ± 18	124	101 ± 14	101	90.5 ± 6.7	108	94.28 ± 0.33	97.4 ± 22	103.9 ± 0.48
CCCCCCCN(CC)CCCC(O)c1ccc(NS(C)(=O)=O)cc1.CCCCCCCN(CC)CCCC(O)c1ccc(NS(C)(=O)=O)cc1.O=C(O)C=CC(=O)O (configuration not stated) [Ibutilide Fumarate]	93.5 ± 15	121	105 ± 18	103	130 ± 10	117	96.8 ± 2	122 ± 3	128 ± 21
Nc1ccc(S(=O)(=O)Nc2nccs2)cc1 [Sulfathiazole]	102 ± 30	140	93.4 ± 7.8	84.5	197 ± 28	116	96.5 ± 11	98.2 ± 6.3	110 ± 8.6
COc1nc(C)nc(Cl)c1NC1=NCCN1 [Moxonidine]	102 ± 7.2	116	103 ± 15	115	98.9 ± 5.5	95.3	82.9 ± 13	116 ± 12	118 ± 8.7
COc1cc2ncnc(Nc3ccc(F)c(Cl)c3)c2cc1OCCCN1CCOCC1 [Gefitinib (ZD1839)]	95.6 ± 51	55.3	77.9 ± 22	110	63.3 ± 1.6	94.8	52.2 ± 1.3	47.8 ± 2.2	128.3 ± 1.1
Nc1ccc(C(=O)[O-])c(O)c1.O.O.[Na+] [Sodium 4-Aminosalicylate]	138 ± 21	157	108 ± 20	95.3	96.8 ± 13	143	77.7 ± 16	87.9 ± 20	92.3 ± 1.1
NNC(=O)c1ccncc1.Nc1ccc(C(=O)O)c(O)c1 [Pasiniazid]	94.9 ± 11	111	127 ± 61	122	182 ± 9.2	83.7	95.1 ± 3.1	80.5 ± 33	133 ± 5.1
